Cruzain noTriton = qHTS Assay for Promiscuous and Specific Inhibitors of Cruzain (without detergent) | Potency, µM, for the others: max response, negative = inhibition, usual class: inhibitors | 2.3% of 200,000 active | purified cruzain, Z-FR-AMC fluorescence, no detergent;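 note: plate controls were enzyme without inhibitor for no effect and buffer without enzyme for full effect; nearly all actives have a fitted effect of over 40% in size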
Target sequence (P25779 123-467 limits assumed): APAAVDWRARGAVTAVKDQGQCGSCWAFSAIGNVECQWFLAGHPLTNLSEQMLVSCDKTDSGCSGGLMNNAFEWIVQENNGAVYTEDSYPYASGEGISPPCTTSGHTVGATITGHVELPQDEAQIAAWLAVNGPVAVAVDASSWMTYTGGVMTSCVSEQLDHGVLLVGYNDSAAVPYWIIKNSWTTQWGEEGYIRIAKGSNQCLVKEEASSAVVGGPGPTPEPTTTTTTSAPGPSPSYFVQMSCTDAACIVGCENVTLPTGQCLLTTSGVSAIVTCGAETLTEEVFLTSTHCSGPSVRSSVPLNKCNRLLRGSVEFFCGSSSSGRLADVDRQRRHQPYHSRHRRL
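Purified cruzain at 1.5 nM, pre-incubated 15 min with compound at room temperature in 100 mM sodium acetate pH 5.5, 5 mM DTT, 0.00005% Triton X-100. Reaction started with 2 uM Z-FR-AMC; AMC fluorescence increase over 60 s gives rate.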
Cruzain inh Det = qHTS Assay for Promiscuous and Specific Inhibitors of Cruzain (with detergent) | Cruzipain (Trypanosoma cruzi), P25779 | 0.43% of 200,000 active | purified cruzain, Z-FR-AMC fluorescence, 0.01% Triton | Potency, µM, for the others: max response, negative = inhibition, hits mostly inhibitors | AID 1478, 2009;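 note: plate controls were neutral wells for no effect and buffer without enzyme for full effect; nearly all actives have a fitted effect of over 40% in size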
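Enzyme 1.5 nM, Z-FR-AMC 2 uM, NaOAc 100 mM pH 5.5, DTT 5 mM, Triton X-100 0.01%; 15 min RT compound preincubation; kinetic ex360/em450, 60 s delta.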
The depositor's hits bear a star; ? = inconclusive. Hits are enriched below; roughly 2.5% of the tested compounds scored in any of these assays. Calls come from the whole dose curve; as a rule, active = well fitted curve in the direction sought with a large enough effect; inconclusive = small, poorly fitted or top-dose-only effect, or another doubt; inactive = no such curve, though single readings can be large; an effect the other way counts as inactive or inconclusive. Potency is the fitted concentration of half-maximal effect.

SMILES | Cruzain noTriton | Cruzain inh Det
Cc1cc(C)c(S(=O)(=O)N2CCN(c3ccc([N+](=O)[O-])c(NCc4ccco4)c3)CC2)c(C)c1 | 6.3µM* | 0%
CCN(CC)C(=O)Cn1c(=O)cc(C)c2c(C)nn(-c3cccc(Cl)c3C)c21 | 14% | -3%
O=C(O)c1cc(NS(=O)(=O)c2ccc(N3CCOCC3)c([N+](=O)[O-])c2)cc(C(=O)O)c1 | -6% | -4%
COc1ccc(CCNC(=O)CCCCn2c(=O)c3ccccc3n(CC(=O)Nc3ccc(C)cc3C)c2=O)cc1OC | 1% | -3%
Cc1ccccc1NS(=O)(=O)c1cc(C(=O)Nc2cccc([N+](=O)[O-])c2)ccc1C | 11% | -6%
COc1ccc(OC)c(CNC(=O)c2cc3c(=O)oc4ccc(C)cc4c3s2)c1 | -11% | -1%
Cc1ccc(N2CC(NC(=O)c3cccs3)CC2=O)cc1 (stereo unspecified) | -14% | 0%
CC(C)c1ccc(CN(Cc2ccco2)c2cnc(S(C)(=O)=O)nc2C(=O)Nc2ccc(F)cc2)cc1 | 16µM* | -3%
COCCNC(=O)C1(C)C=CCN1C(C)=O (stereo unspecified) | -8% | -1%
Cc1nc(SCC(=O)c2cc3ccccc3oc2=O)c(C#N)c(-c2ccccc2)c1C(=O)Nc1ccccc1 | 20µM* | -1%
O=C(/C=C/NNC(=O)c1cccc(Br)c1)c1cccc(Br)c1 | 7.9µM* | -6%
COc1ccc(C(=O)Nc2cc(C(=O)c3ccccc3)c(C)oc2=O)cc1 | 16µM* | 13µM*
CSc1cccc(NC(=O)c2ccc3c(c2)c(C)c(C)n3Cc2ccc(F)cc2)c1 | 16µM* | 3%
COc1cc(NS(=O)(=O)c2ccc(NC(=S)NC(=O)c3sc4ccccc4c3Cl)cc2)nc(OC)n1 | -7% | -6%
CCCSc1nc2sc3c(c2c(=O)n1Cc1ccccc1)CC(C)(CC)OC3 (stereo unspecified) | 8% | -2%
CCN(C(=O)c1nn(-c2ccc(C)cc2)c(=O)c2c1c1ccccc1n2C)c1ccc(F)cc1 | -8% | -2%
COc1ccc(Br)cc1C1C(C(=O)Nc2ccc(C)cc2C)=C(C)Nc2ncnn21 (stereo unspecified) | ? | -3%
COc1ccccc1/C=C/c1nc(C#N)c(N2CCN(C)CC2)o1 | 25µM* | -29%
Cc1ccc(NC(=O)C2CCN(c3nc4ccccc4[nH]3)CC2)cc1Cl | 12% | 0%
Cc1ccc2nc(-c3ccc(NC(=O)c4ccco4)cc3)[nH]c2c1 | -1% | 25µM*
Cc1cc(C(=O)COC(=O)CNC(=O)c2ccc(Cl)c(Cl)c2)c(C)n1Cc1ccco1 | -12% | 10µM*
O=C(Nc1ccc2nc(SCC(=O)N3CCCC3)sc2c1)c1ccccc1F | -8% | -3%
Clc1cccc(Cl)c1/C=N\Nc1nccs1 | ? | -2%
O=C1c2ccccc2C(=O)N1OS(=O)(=O)c1ccccc1 | 7.9µM* | ?
O=C(Nc1cccc(C(F)(F)F)c1)c1cc(S(=O)(=O)N2CCCCC2)ccc1N1CCOCC1 | ? | -12%
SMILES | Cruzain noTriton | Cruzain inh Det
CN(C)c1ccc(NC(=O)c2sc(SCC(=O)Nc3nccs3)nc2N)cc1 | ? | -7%
CC(C)(C)Nc1oc(-c2ccccc2)nc1-c1ccccc1 | -3% | 4%
COC(=O)CN(C#N)c1nc(NC(C)C)nc(OC)n1 | 20µM* | 22µM*
CCOC(=O)c1c(C)[nH]c(CCC(=O)NCc2ccccc2C)c1C | -5% | 3%
CC(C)(C)c1ccc(S(=O)(=O)/C=C\C#N)cc1 | 24% | -8%
Cn1cc(S(=O)(=O)N2CCCCCC2)cc1C(=O)NCc1ccc(Cl)cc1 | -6% | -26%
COc1cc(/C=C2\SC(=S)N(CC(=O)Nc3ccccn3)C2=O)cc(OC)c1OC | -2% | -13%
COC(=O)C1=C(C)Nc2sc(C(N)=O)c(N)c2C1c1ccncc1 (stereo unspecified) | -12% | -4%
CCc1cccc(CC)c1NC(=O)COC(=O)c1cccc(S(=O)(=O)N2CCc3ccccc3C2)c1 | 2% | -6%
Cc1cc(C)c2oc(-c3cccc(NC(=O)c4cc5ccccc5o4)c3)nc2c1 | 11% | 0%
O=C(Cn1c(=O)sc2ccccc21)Nc1ccc(S(=O)(=O)N2CCCCC2)cc1 | 32µM* | -5%
CCN1CCN(C(=O)c2ccc3c(=O)n(CCC4=CCCCC4)c(=O)[nH]c3c2)CC1 | 10% | 0%
CCCSc1nc2sc3c(c2c(=O)n1-c1ccc(C)c(Cl)c1)CCN(C(C)=O)C3 | ? | -3%
COc1ccc(-c2cn3cccnc3n2)cc1F | 20µM* | -22%
O=C(Nc1ccc2nc(-c3cccs3)[nH]c2c1)c1ccco1 | 20µM* | -22%
Cc1nn(-c2nc3ccccc3s2)c(N)c1Sc1ccc(F)cc1 | 13µM* | 7%
O=C(Cn1c(=O)n(Cc2ccc(C(=O)NCc3ccccc3Cl)cc2)c(=O)c2ccccc21)Nc1ccc(F)cc1 | 13µM* | -2%
Cc1ccc(-n2c(C)cc(/C=N/Nc3ccc([N+](=O)[O-])cn3)c2C)cc1 | 7.9µM* | -6%
